# Inconclusive results are not listed. Calls of active or inactive are those of the source. Rule for the calls, unless noted: active = hit-call score of the fitted dose curve at least 0.9, where 1 is the maximum; inactive = score below 0.9.
# Assays:
# [1] = CCTE_Shafer_MEA_acute_burst_duration_mean: CCTE's Neural Acute Assay for Mean Burst Duration, Shafer Lab (AID 2284014);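 note: hits are decreases in mean burst duration relative to DMSO controls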
# Outline: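 Read-out is the per-well percent change in mean burst duration (first to last spike within a single-electrode burst) between 40-min recordings before and after compound. Cultures were primary rat cortical neurons on MEAs, dosed at 0.03-40 uM on DIV 13 or 15.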
# [2] = CCTE_Shafer_MEA_acute_per_burst_spike_number_mean: CCTE's Neural Acute Assay for Average Number of Spikes Per Burst, Shafer Lab (AID 2284015);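 note: hits are decreases in mean spikes per burst versus baseline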
# Outline: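 Read-out: percent change in mean spikes per burst, each well's post-exposure 40-min recording versus its own 40-min baseline. Rat cortical cultures, DIV 13 or 15, compounds 0.03-40 uM; DMSO is negative control, loss-of-signal fitting.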
# [3] = CCTE_Shafer_MEA_acute_interburst_interval_mean: CCTE's Neural Acute Assay for Mean Interburst Interval, Shafer Lab (AID 2284016);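 note: percent change of mean interburst interval versus each well's own pre-dose baseline; curves fitted for decrease in interburst interval relative to DMSO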
# Outline: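 Rat cortical cultures, DIV 13/15; 20 min equilibration, 40 min baseline, compound 0.03-40 uM, 40 min re-recording, 37 C. Spikes detected at 8x rms noise (300-5000 Hz band-pass). Endpoint: % change in interburst interval, fitted in loss direction vs DMSO.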
# [4] = CCTE_Shafer_MEA_acute_burst_percentage_mean: CCTE's Neural Acute Assay for Percentage of Spikes in a Burst, Shafer Lab (AID 2284017);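 note: curve fitted for loss of signal so potency reflects decreased burst percentage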
# Outline: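 Rat cortical cultures, DIV 13/15, 37 C. Spikes detected at 8x rms noise (300-5000 Hz band-pass). Burst spikes/total spikes averaged across electrodes per well; % change post- vs pre-treatment (40 min each), loss-of-signal fit vs DMSO.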
# [5] = CCTE_Shafer_MEA_acute_burst_percentage_std: CCTE's Neural Acute Assay for Standard Deviation of Burst Percentage, Shafer Lab (AID 2284018);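 note: fitted in the negative direction so actives lower burst percentage SD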
# Outline: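 Value is percent change from baseline in the across-electrode SD of spikes-in-bursts percentage, wells with >/= 10 active electrodes. Acute 40-min exposure to 0.03-40 uM on DIV 13 or 15 rat cortical cultures, recorded at 37 C after 40-min baseline.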
# [6] = CCTE_Shafer_MEA_acute_per_network_burst_spike_number_mean: CCTE's Neural Acute Assay for Average Number of Spikes in a Network Burst, Shafer Lab (AID 2284019)
# Outline: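 Read-out is mean spike count per network burst, taken as percent change between a 40-min pre-exposure and a 40-min post-exposure recording per well. Rat primary cortical neurons on MEAs at 37 C, DIV 13 or 15; compounds at 0.03-40 uM.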
# [7] = CCTE_Shafer_MEA_acute_per_network_burst_spike_number_std: CCTE's Neural Acute Assay for Standard Deviation of Number of Spikes in a Network Burst, Shafer Lab (AID 2284020);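 note: fitted for decrease in spike-number SD versus DMSO so actives lower it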
# Outline: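 Spontaneous network activity of primary rat cortical neurons is recorded extracellularly before and after a 40-min compound exposure (0.03-40 uM) at 37 C. The endpoint is the well's percent change in burst spike-number SD.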
# [8] = CCTE_Shafer_MEA_acute_per_network_burst_electrodes_number_mean: CCTE's Neural Acute Assay for Mean Number of Electrodes in a Network Burst, Shafer Lab (AID 2284021);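 note: curves fitted for decreases only so hits reduce electrodes per burst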
# Outline: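 Readout: % change in mean electrodes active per network burst, post- vs pre-treatment, each well. Spikes detected at 8x rms noise after 300-5000 Hz band-pass; rat cortical cultures, DIV 13/15, compounds 0.03-40 uM, DMSO baseline.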
# [9] = CCTE_Shafer_MEA_acute_cross_correlation_area: CCTE's Neural Acute Assay for Area of Cross Correlation, Shafer Lab (AID 2284024);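 note: area under pooled inter-electrode spike cross-correlation near zero lag as percent change from own baseline; curves fitted for loss of cross-correlation area so actives lower synchrony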
# Outline: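 Rat cortical cultures, DIV 13/15, MEA; spikes detected at 8x rms noise (300-5000 Hz band-pass). Compound 0.03-40 uM, ≥3 wells each. Readout: % change in pooled inter-electrode cross-correlation area vs own baseline; DMSO negative control.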
# [10] = CCTE_Shafer_MEA_acute_synchrony_index: CCTE's Neural Acute Assay for Synchrony, Shafer Lab (AID 2284027);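 note: fitted for loss of signal so actives lower synchrony relative to DMSO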
# Outline: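 Readout is percent change in the unitless network synchrony index (0 low, 1 high) between a 40-min baseline and a 40-min recording in compound. Cultures were primary rat cortical neurons on MEAs, treated at 0.03-40 uM on DIV 13 or 15.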
# [11] = CCTE_Shafer_MEA_acute_AB: CCTE's Alamar Blue Assay for Cytotoxicity in the Neural Acute Assay, Shafer Lab (AID 2284069; active = hit-call score of the fitted dose curve at least 0.9, where 1 is the maximum;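 note: active compounds lower the viability signal compared with DMSO wells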)
# Outline: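 Metabolic activity in chemically exposed rat cortical neurons (MEA cultures, day 13/15 post-plating) measured via CellTiter Blue resazurin reduction, 544/590 nm fluorescence; fitted relative to DMSO, with signal loss indicating reduced viability.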
# [12] = CCTE_Shafer_MEA_acute_LDH: CCTE's Lactate Dehydrogenase Assay for Cytotoxicity in the Neural Acute Assay, Shafer Lab (AID 2284086; active = hit-call score of the fitted dose curve at least 0.9, where 1 is the maximum;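 note: active means LDH release rises above DMSO vehicle level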)
# Outline: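 Rat cortical neurons cultured on microelectrode arrays; baseline 40-min recording, compound added, second 40-min recording; medium then sampled for released LDH (colorimetric kit, 490 nm). DMSO = negative control.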
# [13] = read-out: Monokine induced gamma interferon (MIG), CXCL9 (gene 4283); assay: BSK_KF3CT_MIG: BioMAP Diversity Plus: KF3CT Assay for Monokine induced gamma interferon (MIG) Biomarker Activity (AID 2284248); conditions: primary human keratinocytes with fibroblasts
# Outline: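 ELISA read-out of MIG after 24 h chemical exposure of human skin primary co-culture (keratinocytes, foreskin fibroblasts). Gain of signal relative to DMSO negative control was analysed.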
# [14] = read-out: Collagen I, COL1A1 (gene 1277); assay: BSK_hDFCGF_CollagenI: BioMAP Diversity Plus: hDFCGF Assay for Collagen I Biomarker Activity (AID 2284250); conditions: primary human foreskin fibroblasts
# Outline: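 Human skin primary fibroblasts dosed with test chemical, harvested at 24 h, Collagen I quantified by ELISA; parallel SRB staining (0.1% SRB after 10% TCA fixation, 560 nm) tracked cytotoxicity.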
# [15] = read-out: Interferon-inducible T-cell alpha chemoattractant (ITAC), CXCL11 (gene 6373); assay: BSK_hDFCGF_ITAC: BioMAP Diversity Plus: hDFCGF Assay for Interferon-inducible T-cell alpha chemoattractant (ITAC) Biomarker Activity (AID 2284251); conditions: primary human foreskin fibroblasts
# Outline: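 Fibroblasts (human foreskin, primary) are treated with chemical, cultured 24 h, then assayed for I-TAC by ELISA. Overt toxicity is checked in parallel cultures by sulforhodamine B staining of total protein at the same time point.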
# [16] = read-out: Plasminogen activator inhibitor-1 (PAI1), SERPINE1 (gene 5054); assay: BSK_KF3CT_PAI1: BioMAP Diversity Plus: KF3CT Assay for Plasminogen activator inhibitor-1 (PAI1) Biomarker Activity (AID 2284252); conditions: primary human keratinocytes with fibroblasts
# Outline: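 ELISA read-out of PAI-1 taken 24 h after chemical treatment of a human skin primary co-culture of keratinocytes and foreskin fibroblasts. Increases over DMSO-treated wells defined activity.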
# [17] = read-out: Interleukin-8 (IL8), CXCL8 (gene 3576); assay: BSK_KF3CT_IL8: BioMAP Diversity Plus: KF3CT Assay for Interleukin-8 (IL8) Biomarker Activity (AID 2284254); conditions: primary human keratinocytes with fibroblasts
# Outline: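 IL-8 read-out: ELISA, 24 h post-dose, human skin primary co-culture (keratinocytes + foreskin fibroblasts). DMSO = baseline; positive-direction fit.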
# [18] = read-out: Intercellular Adhesion Molecule 1 (ICAM1), ICAM1 (gene 3383); assay: BSK_BE3C_ICAM1: BioMAP Diversity Plus: BE3C Assay for Intercellular Adhesion Molecule 1 (ICAM1) Biomarker Activity (AID 2284278); conditions: primary human bronchial epithelial cells;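 note: cell-surface ICAM-1 protein level quantified by ELISA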
# Outline: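 Human primary bronchial epithelial cultures; compound added; 24 h incubation; cell-surface ICAM-1 measured by ELISA; signal increase fitted relative to DMSO negative control.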
# [19] = read-out: Interferon-inducible T-cell alpha chemoattractant (ITAC), CXCL11 (gene 6373); assay: BSK_BE3C_ITAC: BioMAP Diversity Plus: BE3C Assay for Interferon-inducible T-cell alpha chemoattractant (ITAC) Biomarker Activity (AID 2284279); conditions: primary human bronchial epithelial cells
# Outline: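 BE3C cells (human primary bronchial epithelium), 24 h compound exposure, I-TAC by ELISA, DMSO = negative control/baseline, positive fitting direction.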
# [20] = read-out: Interleukin-8 (IL8), CXCL8 (gene 3576); assay: BSK_BE3C_IL8: BioMAP Diversity Plus: BE3C Assay for Interleukin-8 (IL8) Biomarker Activity (AID 2284280); conditions: primary human bronchial epithelial cells
# Outline: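 IL-8 signal gain, normalised to DMSO vehicle, was scored after a 24 h chemical exposure of primary human bronchial epithelial cells, with detection by ELISA.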
# [21] = read-out: Epidermal growth factor receptor (EGFR), EGFR (gene 1956); assay: BSK_BE3C_EGFR: BioMAP Diversity Plus: BE3C Assay for Epidermal growth factor receptor (EGFR) Biomarker Activity (AID 2284281); conditions: primary human bronchial epithelial cells
# Outline: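 Compound is added to human bronchial epithelial cells, cells incubate 24 h, then EGFR is detected by ELISA. Values reflect positive-direction fitting relative to DMSO.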
# KRT18 (gene 3875) = assay: BSK_BE3C_Keratin818: BioMAP Diversity Plus: BE3C Assay for Keratin 818 Biomarker Activity (AID 2284282); conditions: primary human bronchial epithelial cells
# Outline: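 Chemicals are added to human lung bronchial epithelial primary cells (BE3C system) and incubated 24 h. Keratin 8/18 is then measured by ELISA, with parallel SRB total-protein staining gauging overt cytotoxicity.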
# [22] = read-out: Matrix Metallopeptidase 9 (MMP9), MMP9 (gene 4318); assay: BSK_BE3C_MMP9: BioMAP Diversity Plus: BE3C Assay for Matrix Metallopeptidase 9 (MMP9) Biomarker Activity (AID 2284283); conditions: primary human bronchial epithelial cells
# Outline: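 ELISA read-out of MMP-9 after 24 h compound exposure of human lung bronchial epithelial primary cells (BE3C). Fit in gain direction vs DMSO negative control; total protein by SRB in parallel cultures flagged overt cytotoxicity.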
# [23] = read-out: Plasminogen activator inhibitor-1 (PAI1), SERPINE1 (gene 5054); assay: BSK_CASM3C_PAI1: BioMAP Diversity Plus: CASM3C Assay for Plasminogen activator inhibitor-1 (PAI1) Biomarker Activity (AID 2284284); conditions: primary human coronary artery smooth muscle cells;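 note: PAI-1 protein level measured by ELISA 24 h after dosing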
# [24] = read-out: Monocyte Chemoattractant Protein-1 (MCP1), CCL2 (gene 6347); assay: BSK_hDFCGF_MCP1: BioMAP Diversity Plus: hDFCGF Assay for Monocyte Chemoattractant Protein-1 (MCP1) Biomarker Activity (AID 2284285); conditions: primary human foreskin fibroblasts
# Outline: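 Human foreskin fibroblasts (hDFCGF system) were exposed to compound and secreted MCP-1 was measured by ELISA after 24 hours. Activity was fitted relative to DMSO. Cytotoxicity was checked by SRB total-protein staining in parallel cultures.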
# [25] = read-out: Intercellular Adhesion Molecule 1 (ICAM1), ICAM1 (gene 3383); assay: BSK_hDFCGF_ICAM1: BioMAP Diversity Plus: hDFCGF Assay for Intercellular Adhesion Molecule 1 (ICAM1) Biomarker Activity (AID 2284287); conditions: primary human foreskin fibroblasts
# Outline: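 Primary human foreskin fibroblasts (hDFCGF system) dosed with chemical; ICAM-1 quantified by ELISA at 24 h relative to DMSO. Parallel SRB total-protein staining to assess overt cytotoxicity.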
# [26] = read-out: TIMP metallopeptidase inhibitor 2 (TIMP2), TIMP2 (gene 7077); assay: BSK_hDFCGF_TIMP2: BioMAP Diversity Plus: hDFCGF Assay for TIMP metallopeptidase inhibitor 2 (TIMP2) Biomarker Activity (AID 2284289); conditions: primary human foreskin fibroblasts
# Outline: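 Primary human foreskin fibroblasts in the hDFCGF system, dosed for 24 h; TIMP-2 level measured by ELISA, fitted in the positive direction against DMSO; cytotoxicity checked in parallel by sulforhodamine B total protein staining.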
# [27] = read-out: Thrombomodulin, THBD (gene 7056); assay: BSK_LPS_Thrombomodulin: BioMAP Diversity Plus: LPS Assay for Thrombomodulin Biomarker Activity (AID 2284296); conditions: primary human HUVEC with PBMC
# Outline: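 Human umbilical vein endothelial cells co-cultured with PBMC and stimulated with LPS; cell-surface thrombomodulin measured by ELISA 24 hours after compound. Gain or loss versus DMSO; cytotoxicity checked by SRB staining in parallel cultures.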
# CD69, CD69 (gene 969) = assay: BSK_LPS_CD69: BioMAP Diversity Plus: LPS Assay for CD69 Biomarker Activity (AID 2284303); conditions: primary human HUVEC with PBMC
# Outline: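 Human umbilical vein endothelial cells co-cultured with PBMC under LPS stimulation, chemical exposure 24 h; cell-surface CD69 measured by ELISA and fitted in the positive direction versus DMSO.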
structure (smiles),measurement,setting,value
CCCC[N+](CCCC)(CCCC)CCCC,AC50,[1],9.59 µM (active)
same,AC50,[2],5.44 µM (active)
same,AC50,[3],9.27 µM (active)
same,AC50,[4],9.71 µM (active)
same,AC50,[5],23.2 µM (active)
same,outcome,[6],inactive
same,AC50,[7],5.6 µM (active)
same,outcome,[8],inactive
same,AC50,[9],0.00953 µM (active)
same,AC50,[10],9.18 µM (active)
same,outcome,[11],inactive
same,outcome,[12],inactive
same,outcome,[13],inactive
same,outcome,[14],inactive
same,outcome,[15],inactive
same,outcome,[16],inactive
same,outcome,[17],inactive
same,outcome,[18],inactive
same,outcome,[19],inactive
same,outcome,[20],inactive
same,outcome,[21],inactive
same,outcome,KRT18 (gene 3875),inactive
same,outcome,[22],inactive
same,outcome,[23],inactive
same,outcome,[24],inactive
same,outcome,[25],inactive
same,outcome,[26],inactive
same,outcome,[27],inactive
same,outcome,"CD69, CD69 (gene 969)",inactive

# From PubChem BioAssay (EPA / NIEHS)
